# SKKanGAS inh – S. pyogenes SKKanGAS growth inhibitors in kanamycin, primary screen, streptokinase expression inhibitor project, SKKanGAS strain, BacTiter-Glo luminescence. inhibition, % at 7.5 µM. 6 h. AID 1662, 2009. 300,000 tested, 1.3% active;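 active means mean replicate score, as percent of positive control median, at least 50; inconclusive means mean below 50 but one replicate at or above 50; inactive means mean and every replicate below 50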;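 further: strain carries kanamycin resistance gene driven by streptokinase promoter and grows in 40 µg/ml kanamycin; loss of luminescence reflects streptokinase promoter inhibition or plain growth inhibition; 0% = median of DMSO wells and 100% = positive control at its reference dose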
# PfHsp90 yeast 2 – growth inhibition of PfHsp90-expressing yeast, primary screen, antimalarial PfHsp90 inhibitor project, S. cerevisiae, BacTiter-Glo luminescence, single point, set 2; 310,000 tested, 0.32% active; inhibition, % at 9.4 µM; AID 504621, 2011; BacTiter-Glo ATP, 48 h; yeast lacking PDR1 and PDR3 efflux regulators;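 active means every replicate shows inhibition above about 80%, whatever the replicate mean, limit read from the data; inconclusive means mean inhibition reaches the set limit but some replicate falls short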;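 further: 0% = DMSO neutral controls and 100% = 20 µM radicicol positive controls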
# tim23-1 inh – growth inhibitors of tim23-1 mutant yeast, primary screen, luminescence, uHTS | AID 463212, 2010 | inhibition, % at 20 µM | S. cerevisiae tim23-1 growth, BacTiter-Glo luminescence, 24 h | 330,000 tested, 1.3% active;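 active means growth inhibition of the mutant yeast at or above 50%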;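 further: temperature-sensitive mutant grown at 25 °C; plate controls were DMSO-treated mutant yeast for no effect and medium wells lacking yeast for full effect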
# tim10-1 inh – growth inhibitors of tim10-1 mutant yeast, primary screen, luminescence, uHTS; 330,000 tested, 2.2% active; S. cerevisiae tim10-1 ts strain growth, BacTiter-Glo, 24 h; inhibition, % at 20 µM;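 active means inhibition of at least 40%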;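 further: mutant grown at 25 °C; 0% = DMSO wells with yeast and 100% = wells holding no yeast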
# TIM10 inh – growth inhibitors of isogenic TIM10 control yeast, primary screen, counter-screen for tim10-1 yeast inhibitor project, luminescence, uHTS | S. cerevisiae TIM10 strain growth, BacTiter-Glo luminescence, 24 h | inhibition, % at 10 µM | 330,000 tested, 1.4% active | AID 463195, 2010;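 active means inhibition of 40% or more at the single tested concentration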;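 further: wild-type TIM10 isogenic control strain grown at permissive 25 °C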
# NALP1 yeast inh – NALP1 inflammasome inhibitors in reconstituted yeast, colorimetric, S. cerevisiae, triplicate retest; S. cerevisiae NALP1/ASC/caspase-1 growth, X-gal OD620, 72 h; inhibition, % at 10 µM; 280,000 tested, 0.61% active; AID 2071, 2009; in the data active means inhibition mostly above about 24%, no sharp cut-off; inactive means mostly below about 32%
# TIM10 conf – growth inhibitors of wild-type TIM10 yeast, confirmation, counter-screen for tim10-1 synthetic lethality project, single concentration, luminescence, S. cerevisiae | 4,600 tested, 63% active | S. cerevisiae tim10 strain growth, BacTiter-Glo luminescence, 24 h | inhibition, % at 10 µM | AID 463215, 2010 | shares compounds with TIM10 inh;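 active means inhibition of yeast growth at or above a set limit in either of two replicates at 10 µM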;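 further: this counterscreen used the strain with wild-type TIM10; 0% = yeast with DMSO and 100% = medium wells lacking yeast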
# tim23-1 conf – tim23-1 mutant yeast growth inhibitors, confirmation, luminescence, single concentration | shares compounds with tim23-1 inh | S. cerevisiae tim23-1 growth, BacTiter-Glo luminescence, 24 h | inhibition, % at 20 µM | 4,400 tested, 83% active | AID 463218, 2010;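 active means inhibition above about 39% in either of two replicate wells at 20 µM, limit read from the data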;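 further: temperature-sensitive tim23-1 mutant grown at 25 °C; 0% = DMSO wells with yeast and 100% = medium wells without yeast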
# * hit, by the source's call; ? = inconclusive; . = no result shown. A selection: hits, their analogues and other compounds. The true share with any hit is near 4.8%.
SMILES,SKKanGAS inh,PfHsp90 yeast 2,tim23-1 inh,tim10-1 inh,TIM10 inh,NALP1 yeast inh,TIM10 conf,tim23-1 conf
CC(NC(=O)Cn1ccsc1=N)C12CC3CC(CC(C3)C1)C2 (stereo unspecified),.,9,16,37,18,11,.,.
CCc1ccc(-c2cc(C(=O)N3N=C(C(F)F)CC3(O)C(F)F)c3ccccc3n2)cc1 (stereo unspecified),17,111*,54*,40,48*,0,26,29
O=C(Nc1ccc2nc3n(c(=O)c2c1)CCCCC3)c1cc([N+](=O)[O-])ccc1F,19,3,68*,38,48*,27,46*,55*
CC(=O)Nc1sc2c(c1-c1nc3ccccc3s1)CCN(C(C)C)C2,.,-5,54*,35,66*,48*,63*,60*
Cc1ccnc(NC(=O)c2c(-c3ccccc3Cl)noc2C)c1,-1,1,13,17,14,29,.,.
COC(=O)c1cc(-c2ccc(C)o2)nc2ccccc12,4,-3,15,23,22,13,.,.
Cc1cc(-c2ccccc2)nc(N/N=C/c2ccc(O)cc2O)n1,4,-5,64*,35,57*,3,61*,70*
Cc1ccc(/C=C/C(=O)c2ccc([N+](=O)[O-])o2)cc1,67*,.,57*,27,68*,.,78*,-25
CCc1ccc(/C=N/n2c(COc3ccccc3)n[nH]c2=S)cc1,29,5,61*,28,44*,6,42*,37
Cc1ccc2ncccc2c1,.,-11,6,13,-3,.,.,.
CCCN1CCN(CC(=O)NCC(=O)Nc2cccc(C)c2C)CC1,.,.,9,-1,1,.,.,.
CC[C@]1(c2ccccc2OC)ON(c2ccccc2C(F)(F)F)C1=O,.,.,57*,25,40*,.,69*,62*
CSc1oc(-c2ccco2)nc1S(=O)(=O)c1ccccc1,1,10,14,12,-8,-6,.,.
CCOc1ccccc1NC(=O)NCCCCc1ccccc1,8,-1,10,-3,10,19,.,.
CCN(CC)S(=O)(=O)c1ccc(S(=O)(=O)N2CCN(C(=O)c3ccco3)CC2)cc1,-7,-12,-1,8,-5,27,.,.
Oc1c(Br)cc(Br)cc1C=Nc1ccc2c(c1)OCCO2,6,22,84*,25,56*,14,34*,92*
O=C(CSc1nnc(Cc2ccccc2)o1)NC1CCCCC1,4,1,21,13,15,38,.,.
O=C(CCC(=O)Nc1ccccc1Cl)NNC(=S)Nc1ccccc1C(F)(F)F,-3,14,-2,-6,-2,10,.,.
CCOC(=O)N1CCC(N(CCN(C)C)C(=S)Nc2ccccc2OC)CC1,-6,-12,10,3,-17,-15,.,.
COc1cc(C(=O)ON=C2C3CC4CC(C3)CC2C4)cc(OC)c1OC,-3,-24,50*,19,82*,18,84*,60*
CCN(CC)C(=O)c1cc([N+](=O)[O-])cc2c1-c1ccc([N+](=O)[O-])cc1C2=C(C#N)C#N,8,-3,51*,37,40*,-3,22,74*
O=[N+]([O-])c1ccc(SNc2ccccc2)c([N+](=O)[O-])c1,.,24,.,.,.,.,.,.
CC(C)(C)NC(=O)C(c1ccc(F)cc1)N(Cc1ccco1)C(=O)Cn1nnc(-c2cccs2)n1 (stereo unspecified),-1,-37,-8,19,17,10,.,.
c1ccc(N/N=C(\Cc2nc3ccccc3[nH]2)c2ccccc2)cc1,26,0,58*,40,48*,14,-1,60*
CN(C)c1cccc(C(=O)NCCCn2ccc3ccccc32)c1,-1,6,21,-1,-24,21,.,.
SMILES,SKKanGAS inh,PfHsp90 yeast 2,tim23-1 inh,tim10-1 inh,TIM10 inh,NALP1 yeast inh,TIM10 conf,tim23-1 conf
Cc1ccc2nc(-c3ccccc3N)[nH]c2c1,5,22,67*,28,44*,13,14,31
CCn1c(=O)c(C(=O)Nc2ccccc2C)c(O)c2ccccc21,-3,5,-5,-5,-4,-2,.,.
Cc1ccc(CNS(=O)(=O)c2ccc3c(c2)OCCO3)cc1,-5,25,56*,38,41*,27,42*,46*
COc1ccccc1-c1cc(C(F)(F)F)nc(S(=O)(=O)CCCC(=O)Nc2cccnc2Cl)n1,.,-29,.,.,.,-7,.,.
COc1ccc(N=N/C(=C\O)C(=O)c2cccs2)cc1,2,-12,76*,37,55*,4,58*,65*
CC(=O)Nc1cccc(-c2cc(-c3c(Cl)cccc3Cl)no2)c1,40,-60,61*,35,44*,.,28,41*
COc1ccc(-c2cc(=Nc3c(C)n(C)n(-c4ccccc4)c3=O)c3ccccc3o2)cc1,-3,-21,34,10,8,16,.,.
CCSc1ccc(/C(N)=N/OC(=O)c2cccs2)cn1,-5,6,61*,35,63*,4,63*,74*
COc1cccc(OC)c1C(=O)NNC(=O)c1ccc(F)cc1,5,-31,13,-11,-7,-1,.,.
CC(NC(=O)Nc1ccc2c(c1)OCO2)C1CCCO1 (stereo unspecified),-2,-28,-2,11,-3,0,.,.
CCOC(=O)c1cnc(-n2nc(C)cc2C)nc1NC1CCCC1,97*,-35,52*,39,45*,19,51*,44*
COc1cccc(/C=N/Nc2ncnc3scc(-c4ccccc4)c23)c1O,82*,100*,59*,11,54*,37,67*,60*
Nc1cccc(N=[N+]([O-])c2cccc(N)c2)c1,.,14,.,.,.,.,.,.
Oc1ccc(/C=N/Nc2ncc(Br)cn2)c(O)c1,-7,-20,70*,32,67*,21,-26,67*
CCCn1nnc(NC(=O)c2ccc(-c3cccc(Cl)c3)o2)n1,0,-26,69*,34,51*,3,32*,74*

# Source: PubChem (several laboratories)
